The target of this experiment is TevN201-ZFE-6xHis (I-TevI 1-201 fused to ryA zinc finger) (synthetic (bacteriophage T4 I-TevI …)). In words: cleavage_in_vitro; 10 mM MgCl2, 100 mM NaCl, pH 8.0, 37 C. The settings on record: tags: C-terminal 6xHis; dsDNA, one strand shown. The method, then: Single time-point cleavage assays to determine the EC_{0.5max} of N201 Tev-ZFE were performed in buffer containing 20 mM Tris-HCl pH 8.0, 100 mM NaCl, 10 mM MgCl₂, 5% glycerol, 1 mM DTI and 10 nM pTZHS1.33. Reactions were incubated for 3 minutes at 37° C., stopped with 5 μl stop solution (100 mM EDTA, 40% glycerol, and bromophenol blue), and electrophoresed on a 1% agarose gel prior to staining with ethiduium bromide and analysis on an AlphaImager™3400 (Alpha Innotech). The EC_{0.5max} was determined by fitting the data to the equation
Cleavage assays were performed with wild type and mutant substrates and increasing concentrations of TevN201-ZFE to determine the amount of protein required for half-maximal cleavage (EC_{0.5max}). […] The greater substrate discrimination observed in the genetic assay likely reflects lower in vivo protein concentrations than those used for in vitro cleavage assays. […] Although the BmoN221-ZFE substrate specificity was not tested extensively, it was shown that the chimeric endonuclease cleaved the Bmo-ryA substrate plasmid, but not the target-less control plasmid.
As to “CTAGACAACACTCAGTAGATGTTTTCTTGGGTCTACCGTCCCACGCCGCATG”, the binding signal was ~4.7 fold higher EC0.5max vs TZ1.33.

With “CTAGAAAACACTCAGTAGATGTTTTCTTGGGTCTACCGTCCCACGCCGCATG”, the binding signal is ~60 fold higher EC0.5max vs TZ1.33.

(Values after patent US20130210151, “ENDONUCLEASE FOR GENOME EDITING” (University of Western Ontario, published 2013).)
